# Bioassay records deposited in PubChem BioAssay by Broad Institute.
# Rows were chosen to be rich in hits. Some 6.7% of all compounds tested hit in one or more screens of this group.
# C diff growth: inhibitors of Clostridium difficile growth | Clostridium difficile clinical isolate growth, OD600, 24 h; stronger effect = lower value | growth activity, negative = inhibition, % at 16 µg/mL (by protocol) | hit rate 0.25% among 86,000;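 active = mean growth activity at or below -80% and every replicate also at or below -80%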;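 note: 0% = DMSO wells and -100% = levofloxacin 16 µg/mL wells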
# Pf Dd2 inh: blocks growth of Plasmodium falciparum Dd2 parasites; activity change, % at 10 µM; hit rate 2.3% among 94,000; P. falciparum Dd2 growth, SYBR Green, 72 h; stronger effect = lower value; in the data active = activity change below about -80%
# Tcruzi prolif: T. cruzi proliferation inhibition | T. cruzi beta-gal in NIH3T3, GalScreen luminescence, 90 h | inhibition, % at 8.34 µM | hit rate 5.9% among 77,000 | AID 624255;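 active = mean inhibition above about 93%, with at least 55% of replicates each passing it, limit read from the data, passing the limit was not always enough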
# Numbers without * were called inactive; · = no result shown.
SMILES,C diff growth,Pf Dd2 inh,Tcruzi prolif
COCC#Cc1ccc2c(c1)O[C@H](CN(C)Cc1ccccc1F)[C@H](C)CN([C@@H](C)CO)S2(=O)=O,-0.6,-19.0,-24.6
C[C@@H]1CN([C@H](C)CO)C(=O)c2cc(NC(=O)Nc3ccccc3)ccc2O[C@@H](C)CCCCO[C@H]1CN(C)Cc1ccc(Cl)c(Cl)c1,18.7,-85.6*,67.8
C[C@H]1CN([C@@H](C)CO)C(=O)c2cc(NC(=O)c3ccncc3)ccc2O[C@@H]1CN(C)Cc1ccc(C(=O)Nc2ccccc2N)cc1,4.8,-86.0*,·
Cc1ccccc1S(=O)(=O)N1C[C@@H]2N[C@H](C1)C2c1ccc(-c2ccc(C(=O)N(C)C)cc2)cc1 (stereo partly specified),-15.6,-24.4,·
C[C@@H]1CN([C@H](C)CO)C(=O)c2c(c3ccccc3n2C)-c2ccccc2CO[C@H]1CN(C)Cc1ccc(Oc2ccccc2)cc1,20.6,-86.9*,·
COc1ccc(NC(=O)N(C)C[C@@H]2OCCCC[C@@H](C)Oc3ccc(NC(=O)Nc4cccc5ccccc45)cc3C(=O)N([C@H](C)CO)C[C@@H]2C)cc1,8.3,-6.5,20.9
COc1ccc(NC(=O)N(C)C[C@H]2Oc3cc(-c4cccc(C(=O)N(C)C)c4)ccc3S(=O)(=O)N([C@@H](C)CO)C[C@H]2C)cc1,-1.8,21.3,·
C[C@H]1CCCCO[C@@H](CN(C)Cc2ccncc2)[C@@H](C)CN([C@@H](C)CO)C(=O)c2cc(NS(=O)(=O)c3cccs3)ccc2O1,0.3,-41.1,31.6
COc1ccc2c3c(n(C)c2c1)[C@@H](CO)N(C(=O)c1ccncc1)CC31CN(C(C)=O)C1,11.0,1.8,·
Cc1ccc(S(=O)(=O)N2CC[C@@H]3[C@H](CO)Nc4ccc(-c5cccc(C(=O)N(C)C)c5)cc4[C@@H]32)cc1,9.9,-31.9,10.9
COc1cccc(NC(=O)N2C[C@H](O)COC[C@H]3O[C@@H](CC(=O)NCc4ccccc4F)CC[C@@H]32)c1,2.6,3.3,·
C[C@H](CO)N1C[C@H](C)[C@@H](CN(C)C(=O)Nc2ccc(F)cc2)OCc2ccccc2-c2c(n(C)c3ccccc23)C1=O,-0.1,-92.1*,47.1
COc1ccc(NC(=O)N2CC(=O)N3[C@@H](CO)[C@@H](c4ccc(-c5ccc(C)cc5)cc4)[C@@H]3C2)cc1,-11.4,-3.2,·
C[C@@H]1CN([C@@H](C)CO)C(=O)c2cc(NC(=O)Cc3cn(C)c4ccccc34)ccc2O[C@@H]1CN(C)Cc1ccc(C(=O)Nc2ccccc2N)cc1,·,-68.7,-24.6
C[C@H]1CN([C@@H](C)CO)C(=O)c2cccc(NC(=O)c3nc4ccccc4s3)c2O[C@@H]1CN(C)C(=O)Nc1ccccc1,-5.3,-25.9,26.9
CO[C@@H]1CN(C)C(=O)c2cc(NC(=O)Nc3ccc(Cl)c(Cl)c3)ccc2OC[C@H](C)NC[C@@H]1C,-97.5*,-66.8,-41.6
CO[C@H]1CN(C)C(=O)c2ccc(NC(=O)c3cc(C)on3)cc2OC[C@H](C)N(CC2CC2)C[C@@H]1C,·,8.8,-0.4
C[C@@H]1CCCCO[C@@H](CN(C)Cc2ccc(C(=O)Nc3ccccc3N)cc2)[C@@H](C)CN([C@H](C)CO)C(=O)c2cc(NC(=O)Cc3ccccc3)ccc2O1,1.7,-83.6*,·
C[C@H]1CCCCO[C@H](CN(C)S(=O)(=O)c2ccc(Cl)cc2)[C@@H](C)CN([C@@H](C)CO)C(=O)c2cc(NC(=O)c3ccccc3)ccc2O1,7.9,-80.7*,96.6
C[C@H](O)C#Cc1cnc2c(c1)C(=O)N([C@H](C)CO)C[C@H](C)[C@H](CN(C)C(=O)Cc1ccccn1)O2,-1.4,21.3,35.8
C[C@H](CO)N1C[C@H](C)[C@@H](CN(C)S(=O)(=O)c2ccccc2)OCCCC[C@H](C)Oc2ccc(NC(=O)Cc3ccccc3)cc2C1=O,·,-44.9,·
C[C@H]1CN([C@@H](C)CO)C(=O)c2cc(C3=CCCC3)cnc2O[C@H]1CN(C)Cc1cccc(F)c1,-0.1,9.4,91.7
N#C[C@H]1[C@@H](c2ccc(C3=CCCC3)cc2)[C@H](CO)N1c1nc(-c2ccccc2)cs1,-9.2,31.1,·
COc1cccc(-c2cnc3c(c2)C(=O)N([C@@H](C)CO)C[C@H](C)[C@@H](CN(C)Cc2ccc(C(=O)O)cc2)O3)c1,-1.7,-2.0,·
CC(=O)N(C)C[C@H]1Oc2ncc(-c3cccc(C#N)c3)cc2C(=O)N([C@H](C)CO)C[C@H]1C,-3.9,26.7,-14.1
COc1ccc(S(=O)(=O)N(C)C[C@@H]2Oc3cc(C#CC4CCCCC4)ccc3S(=O)(=O)N([C@@H](C)CO)C[C@H]2C)cc1,·,-83.9*,24.3
C[C@@H]1CCCCO[C@@H](CN(C)C(=O)Nc2ccc(F)cc2)[C@H](C)CN([C@@H](C)CO)C(=O)c2cc(NC(=O)Nc3cccc4ccccc34)ccc2O1,-8.1,-7.2,90.8
